# High-throughput results deposited in PubChem by several laboratories.
# This is a sample that favours compounds with a hit; in the whole collection about 1.8% have one here.
# UBC13 inh: blocks human UBC13 polyubiquitin chain formation; P61088; TR-FRET; inhibition, % at 20 µM; actives 0.47% (n = 330,000); AID 485273; in the data active = inhibition above about 45%, passing the limit was not always enough
# Target sequence (P61088 whole entry, looked up): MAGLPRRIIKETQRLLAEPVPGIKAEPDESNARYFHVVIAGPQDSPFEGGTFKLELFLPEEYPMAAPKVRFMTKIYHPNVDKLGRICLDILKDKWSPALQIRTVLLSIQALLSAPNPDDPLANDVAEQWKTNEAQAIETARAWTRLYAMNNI
# UHRF1 MBD2 ctr: blocks human UHRF1 binding to methylated DNA; inhibition, % at 4.4 µM; actives 0.75% (n = 370,000); Q96T88; AID 687016; UHRF1 binding to methylated oligo, TR-FRET; in the data active = inhibition above about 21%;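 also: UHRF1 SRA domain binding a hemimethylated CpG hairpin DNA probe; 0% = median of test compound wells and 100% = reference inhibitor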
# MBD2 DNA inh: blocks human MBD2 binding to methylated DNA; Q9UBB5; TR-FRET, MBD2 binding to methylated oligonucleotide; inhibition, % at 4.4 µM; actives 0.31% (n = 370,000); in the data active = inhibition above about 13%
# Neddyl block: inhibitors of human cullin neddylation | P61081+Q13564 | TR-FRET cullin neddylation, biochemical | calls only at 25 µM | actives 0.58% (n = 360,000) | AID 651699; in the data active = inhibition above about 36%
# An asterisk follows results filed as active; i = inactive; . = no result shown; + = active, no number.
SMILES,UBC13 inh,UHRF1 MBD2 ctr,MBD2 DNA inh,Neddyl block
CCN(CC)CCNC(=O)C1CCCCN1S(=O)(=O)c1cccc([N+](=O)[O-])c1 (centres undefined),-3,1,-3,i
COc1ccc(-c2cc3ccc(OCC(C)=O)cc3oc2=O)cc1,15,23*,12,.
O=c1cc(C(F)(F)F)[nH]c2c(OC(F)(F)F)cccc12,10,2,0,i
CN(C)C(=O)c1cc2c(c(-c3cccc(-c4ccccc4F)c3)n1)[C@@H](CCO)N(S(C)(=O)=O)C2,.,92*,-6,i
Cc1cccc(N2CCN(C(=O)CSc3ccc4c(c3)OCCO4)CC2)c1C,13,0,-1,i
COc1ccc(CN2CC(C(=O)NCCCN3CCN(C)CC3)CC2=O)cc1 (centres undefined),1,6,18*,i
O=C(Nc1ccccc1)C1CCCN1S(=O)(=O)c1cccs1 (centres undefined),2,-4,3,i
CCN(CC(=O)NCc1ccc(F)cc1)C(=O)C(C)Oc1cccc(Cl)c1 (centres undefined),-2,23*,10,i
COc1cccc2c(=O)n(CC(=O)N3CCC(C)CC3)ccc12,-4,93*,-8,i
Cc1nc2cc(-c3ccsc3-n3c(C)ccc3C)[nH]n2c(=O)c1Cl,2,32*,8,i
CC1(C)Cc2c(sc(NC(=O)Nc3ccccc3)c2C(N)=O)CO1,8,1,0,i
CN1C(=O)c2cc(NS(C)(=O)=O)ccc2OC[C@H]2O[C@@H](CC(=O)NCc3ccc(-c4ccccc4)cc3)CC[C@@H]21,.,8,11,.
CCS(=O)(=O)N1CCN(c2ccc(S(=O)(=O)N3CCOCC3)cc2)CC1,3,31*,5,i
Cc1[nH]n(-c2ccccc2)c(=O)c1C(c1cccc([N+](=O)[O-])c1)c1c(C)[nH]n(-c2ccccc2)c1=O,-30,16,-4,i
O=C(NNC(=O)c1cccs1)c1ccc([N+](=O)[O-])cc1,-1,21*,-1,.
CC(=O)Nc1ccc(NC(=O)CSc2nnnn2-c2ccc(F)cc2)cc1,0,-3,4,i
O=c1c2c3nc4ccccc4nc3n(CC3CCCO3)c2ncn1CCc1ccccc1 (centres undefined),7,2,-2,+
N=c1c(C(=O)NCc2ccc(F)cc2)cc2c(=O)n3ccccc3nc2n1Cc1ccco1,3,-7,-6,+
Cc1ccc(C)c(S(=O)(=O)C(C#N)c2nc3ccccc3nc2N2CCCC2)c1 (centres undefined),-36,-7,-3,i
COc1ccc(NC(=S)N2CCC(C(=O)c3ccc(C)cc3)CC2)c(OC)c1,-6,26*,2,i
CCCCCCCNC(=O)C1(CC2CC(c3cccc(Br)c3)=NO2)CCN(C(=O)Cc2ccc(F)cc2)CC1 (centres undefined),-10,.,.,i
Cn1c(=O)[nH]c(=O)c2[nH]c(NCCCN3CCOCC3)nc21,0,23*,5,i
Cc1ccc(CCNC(=O)CCS(=O)(=O)c2ccc(Br)cc2)cc1,10,24*,8,i
O=C1NC(=Nc2ccccc2Cl)S/C1=C\c1ccc(C(=O)O)cc1,-10,0,0,i
O=C(c1cc2c(s1)CCCC2)N1CCN(Cc2ccc3c(c2)OCO3)CC1,-5,7,6,i
SMILES,UBC13 inh,UHRF1 MBD2 ctr,MBD2 DNA inh,Neddyl block
Cn1c2ccccc2c2c(C(=O)N3CCN(c4ccccn4)CC3)cn(C3CCCC3)c(=O)c21,9,-2,5,i
Cc1ccc2nc(C(C)(C)C)c(Cc3ccsc3)n2c1,.,18,7,i
CN(CC(=O)N1CCC(C(N)=O)CC1)S(=O)(=O)c1ccc2ccccc2c1,-3,0,-1,i
COc1cc2c(cc1OC)C(C)N(C(=O)C1=NN(c3cccc(C)c3)C(=O)CC1)CC2 (centres undefined),-2,22*,10,i
C[n+]1cccc2cccc([O-])c21,.,10,2,+
CCCCNc1cccc2c1S(=O)(=O)N[C@H](C)CO2,.,22*,9,.
COc1ccc(CNC(=O)[C@@H]2CC=C[C@@H]3CCN(C4CCCCC4)C(=O)[C@@H]32)cc1,2,-1,-1,i
CC(=O)c1ccc(OCc2cc([N+](=O)[O-])cc3c2OCOC3)cc1,6,23*,-2,i
O=C(Nc1ccccc1C(F)(F)F)c1cc(S(=O)(=O)N2CCC3(CC2)OCCO3)ccc1F,8,0,-2,i
O=C(O)c1cc([N+](=O)[O-])ccc1NCCc1ccccc1,-3,25*,11,i
Cc1cc(C[n+]2ccccc2)c2nsnc2c1,0,-1,2,+
Nc1nc(N)c2cc(Sc3cccc(C(F)(F)F)c3)ccc2n1,.,-1,2,i
O=C1Cc2cc(S(=O)(=O)Nc3cccc([N+](=O)[O-])c3)cc3c2N1CCC3,-1,0,1,i
COc1cc(/C=N/NC(=O)c2cc(O)cc(O)c2)ccc1OC(=O)c1ccccc1,6,28*,10,i
CN(c1cccc(NC(=O)CN(c2cccc(F)c2)S(C)(=O)=O)c1)S(C)(=O)=O,-9,-1,1,i
Cc1c(C(=O)Nc2ccc(F)cc2)oc2ccc(S(=O)(=O)N3CCCC3)cc12,-4,-2,2,i
CC(Oc1ccc2oc3ccccc3c2c1)C(=O)NC12CC3CC(CC(C3)C1)C2 (centres undefined),2,8,-2,i
COC(=O)c1ccc2nc(-c3ccc(Cl)cc3)c(Cc3ccccc3)n2c1,.,23*,2,.
O=C(CCNC(=O)c1ccc(Cl)cc1)NCc1cccc(C(F)(F)F)c1,-7,2,0,i
CC(=O)Nc1cccc(NC(=O)c2ccc3[nH]c(C)c(C)c3c2)c1,6,0,5,i
O=C(Nc1ccc(F)cc1)c1cc(Cl)sc1Cl,-3,2,-4,i
Cc1ccc(N(C(=O)C2CCC(=O)N2)C2(C(=O)NC3CCCC3)CCCCC2)cc1 (centres undefined),-6,78*,-2,i
Cc1cc(C)cc(NC(=S)Nc2cccc3ccccc23)c1,0,66*,-1,i
CCN(CC)CCN(Cc1cc2cc3c(cc2[nH]c1=O)OCCO3)C(=S)NCCCOC,6,-3,-4,+
COC(=O)c1ccc2nc(-c3ccc(C)cc3)c(Cc3ccc(C)cc3)n2c1,.,21*,-1,.
COCCCNC(=O)/C(C#N)=C/c1c(N2CCN(C)CC2)nc2c(C)cccn2c1=O,-1,52*,-7,.
COc1ccc(CNC(=O)CN2C(=O)C(c3ccccc3)Oc3cccnc32)cc1 (centres undefined),-2,-2,-2,i
CC(=O)Nc1ccc(Sc2ccccc2C(=O)Nc2ccc(F)cc2)cn1,-2,4,-3,i
O=C(/C=C/c1ccco1)Nc1cccc(C(=O)Nc2ccccc2C(=O)O)c1,-10,37*,12,i
Cc1ccccc1C(=O)NC(=S)NC1CCSC1=O (centres undefined),-1,-2,-2,i
